Active and inactive are the calls of the source. Rule for the calls: active = hit-call score of the fitted dose curve at least 0.9, where 1 is the maximum; inactive = score below 0.9.
What was measured:
[1] = read-out: TIMP metallopeptidase inhibitor 1 (TIMP1), TIMP1 (gene 7076); experiment: BSK_hDFCGF_TIMP1: BioMAP Diversity Plus: hDFCGF Assay for TIMP metallopeptidase inhibitor 1 (TIMP1) Biomarker Activity (AID 2283062); conditions: primary human foreskin fibroblasts; actives raise or lower the signal
Procedure, shortened: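 Human foreskin fibroblast primary cultures dosed for 24 h; secreted/surface TIMP-1 quantified by ELISA. Bidirectional curve fitting against DMSO baseline; cytotoxicity tracked in parallel cultures by SRB total-protein staining.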

[2] = read-out: Monokine induced gamma interferon (MIG), CXCL9 (gene 4283); experiment: BSK_hDFCGF_MIG: BioMAP Diversity Plus: hDFCGF Assay for Monokine induced gamma interferon (MIG) Biomarker Activity (AID 2283063); conditions: primary human foreskin fibroblasts; actives raise or lower the signal
Procedure, shortened: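 MIG/CXCL9 measured by ELISA 24 h after dosing primary human skin fibroblasts. Activity fitted in both directions against DMSO controls. Cytotoxicity was checked in parallel cultures by SRB staining read at 560 nm.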

[3] = read-out: Matrix Metallopeptidase 1 (MMP1), MMP1 (gene 4312); experiment: BSK_hDFCGF_MMP1: BioMAP Diversity Plus: hDFCGF Assay for Matrix Metallopeptidase 1 (MMP1) Biomarker Activity (AID 2283064); conditions: primary human foreskin fibroblasts; actives raise or lower the signal
Procedure, shortened: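 ELISA read-out of MMP1 from human foreskin fibroblasts (primary skin cells), 24 h post-dose. Gain or loss of signal was fitted bidirectionally versus DMSO negative control; cytotoxicity was checked by SRB in parallel cultures.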

[4] = read-out: Vascular cell adhesion molecule 1 (VCAM1), VCAM1 (gene 7412); experiment: BSK_hDFCGF_VCAM1: BioMAP Diversity Plus: hDFCGF Assay for Vascular cell adhesion molecule 1 (VCAM1) Biomarker Activity (AID 2283065); conditions: primary human foreskin fibroblasts; actives raise or lower the signal;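 for AC50: VCAM-1 protein level quantified by ELISA after 24 h chemical exposure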
Procedure, shortened: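 Human foreskin fibroblast primary cells dosed with chemical, VCAM-1 measured by ELISA at 24 h. Bidirectional curve fitting relative to DMSO as negative control/baseline.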

[5] = read-out: Plasminogen activator inhibitor-1 (PAI1), SERPINE1 (gene 5054); experiment: BSK_hDFCGF_PAI1: BioMAP Diversity Plus: hDFCGF Assay for Plasminogen activator inhibitor-1 (PAI1) Biomarker Activity (AID 2283066); conditions: primary human foreskin fibroblasts; actives raise or lower the signal
Procedure, shortened: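 ELISA readout of PAI-1 from primary human skin fibroblast cultures, 24 h after compound addition. Gain or loss of signal was fitted bidirectionally against DMSO baseline.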

[6] = read-out: Intercellular Adhesion Molecule 1 (ICAM1), ICAM1 (gene 3383); experiment: BSK_KF3CT_ICAM1: BioMAP Diversity Plus: KF3CT Assay for Intercellular Adhesion Molecule 1 (ICAM1) Biomarker Activity (AID 2283067); conditions: primary human keratinocytes with fibroblasts; actives raise or lower the signal
Procedure, shortened: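 Human keratinocyte–foreskin fibroblast co-culture was treated for 24 h. Cell-surface ICAM-1 was quantified by ELISA, fitted bidirectionally relative to DMSO. Cytotoxicity was checked in parallel cultures by SRB total-protein staining.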

[7] = read-out: Interferon-gamma inducible Protein 10 (IP10), CXCL10 (gene 3627); experiment: BSK_KF3CT_IP10: BioMAP Diversity Plus: KF3CT Assay for Interferon-gamma inducible Protein 10 (IP10) Biomarker Activity (AID 2283068); conditions: primary human keratinocytes with fibroblasts; actives raise or lower the signal
Procedure, shortened: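 ELISA read-out of IP-10 after 24 h chemical dosing of human skin primary co-culture (keratinocytes, foreskin fibroblasts). Gain or loss of signal relative to DMSO, bidirectional curve fit.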

[8] = BSK_KF3CT_SRB: Viability Assessment in the BioMAP Diversity Plus: KF3CT Assay (AID 2283069); conditions: primary human keratinocytes with fibroblasts;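 note: total protein by sulforhodamine B staining as a cytotoxicity measure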
Procedure, shortened: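 SRB read-out at 560 nm (0.1% stain, TCA-fixed cells) gauges overt cytotoxicity in a human skin keratinocyte–fibroblast co-culture 24 h post-dosing. Signal change was fitted bidirectionally relative to DMSO control.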

[9] = read-out: Interleukin-1 alpha (IL1a), IL1A (gene 3552); experiment: BSK_KF3CT_IL1a: BioMAP Diversity Plus: KF3CT Assay for Interleukin-1 alpha (IL1a) Biomarker Activity (AID 2283070); conditions: primary human keratinocytes with fibroblasts; actives raise or lower the signal
Procedure, shortened: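 Primary skin co-culture (keratinocytes, foreskin fibroblasts), 24 h exposure; ELISA for IL-1a; bidirectional curve fit vs DMSO.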

[10] = read-out: TIMP metallopeptidase inhibitor 2 (TIMP2), TIMP2 (gene 7077); experiment: BSK_KF3CT_TIMP2: BioMAP Diversity Plus: KF3CT Assay for TIMP metallopeptidase inhibitor 2 (TIMP2) Biomarker Activity (AID 2283071); conditions: primary human keratinocytes with fibroblasts; actives raise or lower the signal
Procedure, shortened: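 ELISA readout of TIMP-2 in keratinocyte plus foreskin fibroblast co-cultures (human skin primary cells), 24 h post-dose. Gain or loss of signal fitted relative to DMSO.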

[11] = read-out: Transforming growth factor beta 1 (TGFb1), TGFB1 (gene 7040); experiment: BSK_KF3CT_TGFb1: BioMAP Diversity Plus: KF3CT Assay for Transforming growth factor beta 1 (TGFb1) Biomarker Activity (AID 2283072); conditions: primary human keratinocytes with fibroblasts; actives raise or lower the signal
Procedure, shortened: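 Read-out: ELISA for TGF-b1 in keratinocyte/foreskin fibroblast human skin co-culture, 24 h after dosing; bidirectional curve fit vs DMSO baseline; gain or loss of signal scored.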

[12] = read-out: C-C motif chemokine 2 (Homo sapiens) (UniProt P13500); experiment: BSK_KF3CT_MCP1: BioMAP Diversity Plus: KF3CT Assay for Monocyte Chemoattractant Protein 1 (MCP1/CCL2) Biomarker Activity (AID 2283073); conditions: primary human keratinocytes with fibroblasts; actives raise or lower the signal
Procedure, shortened: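 Human keratinocyte–foreskin fibroblast co-culture; MCP-1 measured by ELISA 24 h after dosing. Bidirectional fit vs DMSO; cytotoxicity tracked by SRB total protein in parallel cultures.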

[13] = read-out: Matrix Metallopeptidase 9 (MMP9), MMP9 (gene 4318); experiment: BSK_KF3CT_MMP9: BioMAP Diversity Plus: KF3CT Assay for Matrix Metallopeptidase 9 (MMP9) Biomarker Activity (AID 2283074); conditions: primary human keratinocytes with fibroblasts; actives raise or lower the signal;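 for AC50: MMP9 protein level quantified by ELISA in the co-culture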
Procedure, shortened: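 ELISA read-out of MMP-9 at 24 h post-dosing in a co-culture of human skin keratinocytes and foreskin fibroblasts. Gain or loss of signal was fitted in both directions against DMSO.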

[14] = read-out: urokinase plasminogen activator (uPA), PLAU (gene 5328); experiment: BSK_KF3CT_uPA: BioMAP Diversity Plus: KF3CT Assay for urokinase plasminogen activator (uPA) Biomarker Activity (AID 2283075); conditions: primary human keratinocytes with fibroblasts; actives raise or lower the signal
Procedure, shortened: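 Skin co-culture (keratinocytes + foreskin fibroblasts), human primary; 24 h post-dose; uPA by ELISA; gain/loss fit vs DMSO baseline.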

CD40, CD40 (gene 958) = experiment: BSK_LPS_CD40: BioMAP Diversity Plus: LPS Assay for CD40 Biomarker Activity (AID 2283076); conditions: primary human HUVEC with PBMC; actives raise or lower the signal
Procedure, shortened: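 HUVEC plus PBMC co-culture stimulated with LPS; CD40 quantified by ELISA 24 h after compound dosing. Fitting was bidirectional relative to DMSO. SRB staining of parallel cultures flagged overt cytotoxicity.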

[15] = read-out: E-selectin (Homo sapiens) (UniProt P16581); experiment: BSK_LPS_Eselectin: BioMAP Diversity Plus: LPS Assay for Eselectin Biomarker Activity (AID 2283077); conditions: primary human HUVEC with PBMC; actives raise or lower the signal
Procedure, shortened: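 Human umbilical vein endothelial cells co-cultured with PBMC under LPS stimulation; cell-surface E-selectin measured by ELISA 24 h after dosing. Change in either direction versus DMSO, with SRB total-protein staining in parallel cultures for cytotoxicity.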

[16] = read-out: Interleukin-8 (IL8), CXCL8 (gene 3576); experiment: BSK_LPS_IL8: BioMAP Diversity Plus: LPS Assay for Interleukin-8 (IL8) Biomarker Activity (AID 2283078); conditions: primary human HUVEC with PBMC; actives raise or lower the signal
Procedure, shortened: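 Human umbilical vein endothelial cells co-cultured with PBMC, LPS-stimulated, exposed to compound for 24 h. IL-8 quantified by ELISA; fitted in both directions against DMSO, with SRB total-protein staining of parallel cultures for cytotoxicity.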

[17] = BSK_LPS_SRB: Viability Assessment in the BioMAP Diversity Plus: LPS Assay (AID 2283079); conditions: primary human HUVEC with PBMC;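 note: total protein by sulforhodamine B absorbance as a cytotoxicity measure; measured one day after compound addition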
Procedure, shortened: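 Co-culture of human umbilical vein endothelial cells and PBMC, read 24 h after dosing. Total protein by 0.1% SRB staining after 10% TCA fixation, absorbance at 560 nm; bidirectional fit against DMSO.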

[18] = read-out: Interleukin-1 alpha (IL1a), IL1A (gene 3552); experiment: BSK_LPS_IL1a: BioMAP Diversity Plus: LPS Assay for Interleukin-1 alpha (IL1a) Biomarker Activity (AID 2283080); conditions: primary human HUVEC with PBMC; actives raise or lower the signal
Procedure, shortened: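 Human umbilical vein endothelial cells co-cultured with PBMC and stimulated with LPS; IL-1a measured by ELISA 24 h after dosing. Bidirectional fitting against DMSO; cytotoxicity checked by SRB staining in parallel cultures.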

[19] = read-out: Monocyte Chemoattractant Protein-1 (MCP1), CCL2 (gene 6347); experiment: BSK_LPS_MCP1: BioMAP Diversity Plus: LPS Assay for Monocyte Chemoattractant Protein-1 (MCP1) Biomarker Activity (AID 2283081); conditions: primary human HUVEC with PBMC; actives raise or lower the signal;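 for AC50: secreted MCP-1 protein quantified by ELISA in culture supernatant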
Procedure, shortened: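 Human umbilical vein endothelial cells co-cultured with PBMC, LPS-stimulated; secreted MCP-1 measured by ELISA 24 h after compound addition. Bidirectional curve fitting against DMSO baseline; SRB total-protein staining in parallel cultures for cytotoxicity.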

Measured: AC50

Chain of E-selectin (Homo sapiens) (P16581 whole entry, looked up): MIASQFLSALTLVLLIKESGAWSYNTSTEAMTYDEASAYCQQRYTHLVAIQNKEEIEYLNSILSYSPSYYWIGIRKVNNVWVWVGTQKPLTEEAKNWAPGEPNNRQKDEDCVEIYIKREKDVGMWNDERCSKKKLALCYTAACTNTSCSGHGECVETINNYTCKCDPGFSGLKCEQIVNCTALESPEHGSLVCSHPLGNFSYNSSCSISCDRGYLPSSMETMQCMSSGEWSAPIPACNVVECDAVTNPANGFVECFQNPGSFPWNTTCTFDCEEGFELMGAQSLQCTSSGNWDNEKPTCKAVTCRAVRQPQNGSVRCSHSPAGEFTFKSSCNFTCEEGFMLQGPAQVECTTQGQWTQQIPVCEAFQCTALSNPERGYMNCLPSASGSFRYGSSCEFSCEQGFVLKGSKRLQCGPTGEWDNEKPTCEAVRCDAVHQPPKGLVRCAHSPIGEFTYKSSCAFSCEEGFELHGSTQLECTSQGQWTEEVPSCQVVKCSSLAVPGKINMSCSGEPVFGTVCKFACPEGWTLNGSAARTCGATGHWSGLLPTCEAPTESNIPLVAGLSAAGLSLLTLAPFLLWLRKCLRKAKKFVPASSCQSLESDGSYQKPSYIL

c1ccc(CCc2ccccc2)cc1
active: [1] 36.6 µM | [3] 36.7 µM | [4] 30.9 µM | [5] 31.1 µM | [7] 30 µM | [8] 28.5 µM | [9] 25.2 µM | [10] 13.4 µM | [11] 12.8 µM | [12] 20 µM | [13] 28.5 µM | [14] 20 µM | CD40, CD40 (gene 958) 30.9 µM | [15] 31.9 µM | [16] 20 µM | [17] 36.4 µM | [18] 32.7 µM
inactive: [2] | [6] | [19]

CN(c1nccc(=O)[nH]1)C1CCN(c2nc3ccccc3n2Cc2ccc(F)cc2)CC1
inactive: all assays above

CCCCN(CCCC)C(=O)N(CCCC)CCCC
inactive: [16]
active: [1] 9.64 µM | [2] 11.9 µM | [3] 11.5 µM | [4] 9.04 µM | [5] 11 µM | [6] 8.66 µM | [7] 11 µM | [8] 8.91 µM | [9] 10.5 µM | [10] 4.62 µM | [11] 5.42 µM | [12] 4.75 µM | [13] 10.3 µM | [14] 7.68 µM | CD40, CD40 (gene 958) 20 µM | [15] 20 µM | [17] 30.2 µM | [18] 20 µM | [19] 20 µM
